Screens (PubChem)
An excerpt weighted towards active compounds, which were near 6.2% of everything screened.
HT1080NT lethal: kills 2HG-producing HT-1080-NT fibrosarcoma cells; HT-1080-NT fibrosarcoma viability, CellTiter-Glo ATP luminescence, 48 h; Potency, µM (titrated, usually from 46.1 µM), most hits filed as cytotoxic; 1.6% of 360,000 active; AID 686970;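 further: NT is the 2HG producing partner of a matched IDH1 knockdown line; nearly all actives have a fitted effect of over 55% in size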
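HT-1080-NT; 750 cells/well; 5% FBS RPMI; 48 h compound, 37 degrees C; CellTiter-Glo luminescence; curve fitting and curve-class assignment.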
S2 tox: reduces viability in counter-screen for ATXN expression inhibitors; 0.49% of 400,000 active; S2 cells (HEK-293 line with an ATXN2-luciferase reporter) viability, CellTiter-Fluor protease fluorescence, 24 h; Potency, µM (highest dose often 56.7 µM), hits mostly cytotoxic; further: nearly all actives have a fitted effect of over 40% in size
HT1080 IDH1KD tx: toxicity to HT-1080 IDH1 knockdown cells (counter line). HT-1080 IDH1 knockdown viability, ATP luminescence, 48 h. Potency, µM (highest dose often 46.1 µM), actives largely listed as cytotoxic. 2% of 360,000 active. AID 686971
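Luminescent ATP read-out (CellTiter-Glo, 10 min at room temperature) after 48 h compound exposure at 37 °C gave viability of IDH1-knockdown HT-1080 cells. Activity was normalised to DMSO and cell-free wells, then fitted as concentration-response curves.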
ATXN2 expr inh: inhibitors of ATXN2 expression; HEK-293 ATXN2-luciferase reporter, luminescence, 24 h; Potency, µM (series often up to 57 µM), usual class: inhibitors; 0.72% of 360,000 active; further: nearly all actives have a fitted effect of over 55% in size
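ATXN2-luciferase reporter cells (luciferase flanked by upstream and downstream ATXN2 gene portions) were treated 24 h at 37 °C with compounds at up to 57 uM. SteadyGlo luminescence gave expression; GF-AFC fluorescence gave viability.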
KB-V1 MDR tox: KB-V1 MDR subline cytotoxicity | KB-V1 MDR cells viability, CellTiter-Glo, 72 h | Potency, µM (series often up to 46.1 µM), most hits filed as cytotoxic | 3.4% of 400,000 active | AID 1347076; further: nearly all actives have a fitted effect of over 60% in size
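KB-V1, DMEM (no phenol red) + 10% FBS; cpd pin-transferred, titration series; 72 h, 37 degrees C; CellTiter-Glo, luminescence. Data normalized, curve-fit.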
KB-3-1 tox: KB-3-1 parental cell cytotoxicity; KB-3-1 viability, CellTiter-Glo ATP luminescence, 72 h; Potency, µM (series often up to 46.1 µM), usual class: cytotoxic; 1.4% of 400,000 active; AID 1347075; further: nearly all actives have a fitted effect of over 60% in size
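KB-3-1 cells, DMEM (no phenol red) + 10% FBS; compound by pin transfer, 72 h, 37 °C. Readout: CellTiter-Glo luminescence after 10 min. Data normalized, curve-fitted.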
Of the large screens only hits and unclear results are named; the others gave an inactive call; ! = not confirmed by another sample. The call rests on the fitted dose curve; in most records, active means well fitted curve in the direction sought with a large enough effect; inconclusive means small, poorly fitted or top-dose-only effect, or another doubt; inactive means no such curve, though single readings can be large; an effect the other way counts as inactive or inconclusive.

COc1ccc(-c2nc(CN3C(=O)CN=C(c4ccccc4)c4cc(Cl)ccc43)c(C)o2)cc1	ATXN2 expr inh inconclusive, KB-V1 MDR tox inconclusive (no result: HT1080NT lethal, S2 tox, HT1080 IDH1KD tx)
c1ccc(CN2CCNCC2)cc1	none (no result: HT1080NT lethal, HT1080 IDH1KD tx, KB-V1 MDR tox, KB-3-1 tox)
O=P(O)(O)CN1CCNCCN(CP(=O)(O)O)CCNCC1	S2 tox inconclusive, HT1080 IDH1KD tx 14.6µM, ATXN2 expr inh inconclusive, KB-V1 MDR tox inconclusive, KB-3-1 tox inconclusive
O=C1CN=C(c2ccc(Br)cc2)c2oc3ccccc3c2N1	HT1080NT lethal 14.6µM, S2 tox inconclusive, HT1080 IDH1KD tx 11.6µM, ATXN2 expr inh inconclusive
CC12CCC(=O)C=C1C=CC1C2CCC2(C)C(O)CCC12 (stereo not drawn)	KB-V1 MDR tox 2.06µM, KB-3-1 tox 8.2µM
Cc1[nH]c2ccc(OC(F)(F)F)cc2c1CCNCc1cccc([N+](=O)[O-])c1	HT1080NT lethal 14.6µM, HT1080 IDH1KD tx 13µM, ATXN2 expr inh inconclusive, KB-V1 MDR tox inconclusive, KB-3-1 tox inconclusive
CC[C@@H](O)C[C@H]1CCC[C@@]2(C[C@@H]3OC(=O)/C=C/[C@@](C)(O)[C@@H](O)[C@H](C)[C@@H](O)[C@H](OC4CCC(N(C)C)C(C)O4)[C@@H](O)[C@](C)(O)CCCCC/C=C/[C@@H]4CC(C)(C)O[C@@]4(O)C[C@H](O2)[C@H]3C)O1 (stereo partly drawn)	HT1080 IDH1KD tx inconclusive, ATXN2 expr inh inconclusive, KB-V1 MDR tox 0.0731µM, KB-3-1 tox 0.164µM (no result: S2 tox)
O=C(/C=C/c1ccc2c(c1)OCO2)c1c(O)n(CCc2ccccc2)c(=O)[nH]c1=O	KB-V1 MDR tox 13µM, KB-3-1 tox inconclusive
O=[N+]([O-])c1ccccc1-c1cc(-c2ccccc2)cc(-c2ccccc2)[n+]1Cc1ccccc1Cl	HT1080NT lethal 7.31µM, S2 tox inconclusive, HT1080 IDH1KD tx 10.3µM, ATXN2 expr inh inconclusive, KB-3-1 tox 9.2µM
Cc1ccc2[nH]c(C)c(CCNCc3ccco3)c2c1	none (no result: ATXN2 expr inh)
CCN1/C(=C\C=C\C2=[N+](CC)c3ccccc3C2(C)C)C(C)(C)c2ccccc21	HT1080NT lethal 0.651µM, S2 tox 2.82µM, HT1080 IDH1KD tx 2.59µM, ATXN2 expr inh inconclusive, KB-V1 MDR tox 20.6µM, KB-3-1 tox inconclusive
COc1cc(/C=C/C(=O)c2c(O)n(CCc3ccccc3)c(=O)[nH]c2=O)ccc1O	HT1080NT lethal inconclusive, S2 tox inconclusive, HT1080 IDH1KD tx 11.6µM
COc1ccc2[nH]c(C)c(CCNCc3cccnc3)c2c1	none
O=C1CN=C(c2ccccc2)c2oc3ccc(Br)cc3c2N1	S2 tox inconclusive
CCCCCn1c(=O)c(C(=O)Nc2ccccc2Cl)c(O)c2ccccc21	none (no result: S2 tox, ATXN2 expr inh)
O=C(c1cc2c(s1)-c1ccccc1OC2)N1CCC2(CC1)OCCO2	HT1080NT lethal inconclusive, HT1080 IDH1KD tx inconclusive, KB-V1 MDR tox 13µM
O=C(O)CNC(=O)c1c(O)c2ccccc2n(Cc2ccccc2)c1=O	none (no result: HT1080NT lethal, S2 tox, HT1080 IDH1KD tx, KB-V1 MDR tox, KB-3-1 tox)
COc1ccccc1N1CCN(Cc2c(F)cccc2F)CC1	KB-V1 MDR tox 14.6µM
O=C1NCCN(Cc2cccc(Oc3ccccc3)c2)C1CC(=O)N1CCCCC1 (stereo not drawn)	S2 tox inconclusive (no result: KB-V1 MDR tox, KB-3-1 tox)
CC(C)Cc1nc2cccnc2n1C1CCNCC1	none (no result: HT1080NT lethal, HT1080 IDH1KD tx)
Cc1ccc(-c2c(C)n3c4c(=O)n(C)c(=O)n(C)c4nc3n2CCO)cc1	S2 tox inconclusive, KB-3-1 tox 2.06µM (no result: HT1080NT lethal, HT1080 IDH1KD tx)
C[N+](C)(C)CC1CCCc2ccccc2C1=O (stereo not drawn)	HT1080NT lethal inconclusive, S2 tox inconclusive, HT1080 IDH1KD tx 5.8µM, ATXN2 expr inh inconclusive, KB-3-1 tox inconclusive
Cc1nccc2c1[nH]c1ccc(Br)cc12	KB-V1 MDR tox inconclusive
C=C1C(=O)O[C@@H]2C[C@@H](C)[C@@H]3C=CC(=O)[C@@]3(C)[C@@H](O)[C@H]12	HT1080NT lethal 1.46µM, HT1080 IDH1KD tx 0.581µM, ATXN2 expr inh 1.78µM, KB-3-1 tox inconclusive (no result: S2 tox)
NC(N)=Nc1ccc2[nH]c3c(c2c1)C[C@@]1(O)[C@H]2Cc4ccc(O)c5c4[C@@]1(CCN2CC1CC1)[C@H]3O5	HT1080NT lethal 14.6µM, S2 tox inconclusive, HT1080 IDH1KD tx 16.4µM, KB-3-1 tox inconclusive
C[C@@H]1CC[C@H]2[C@@H](C)C(=O)O[C@@H]3O[C@@]4(C)CC[C@@H]1[C@]32OO4	KB-V1 MDR tox inconclusive
CCCCn1c(N)c(N(CC(C)C)C(=O)c2cc(Br)c(Br)s2)c(=O)[nH]c1=O	S2 tox inconclusive, ATXN2 expr inh inconclusive, KB-3-1 tox inconclusive
N#CC(C#N)=NNc1ccc(-n2ccc(C(F)(F)F)n2)cc1	HT1080NT lethal inconclusive, S2 tox inconclusive, HT1080 IDH1KD tx 4.61µM, ATXN2 expr inh inconclusive, KB-3-1 tox inconclusive
CCCCCCCCCCCCCCCC[n+]1ccccc1	HT1080NT lethal 11.6µM, S2 tox 20µM, HT1080 IDH1KD tx 10.3µM, ATXN2 expr inh 31.6µM!, KB-V1 MDR tox inconclusive, KB-3-1 tox 5.8µM!
COC(=O)c1nc(-c2ccc3c(n2)C(=O)C(N)=C(OC)C3=O)c(N)c(-c2ccc(OC)c(OC)c2O)c1C	HT1080NT lethal inconclusive, S2 tox inconclusive, HT1080 IDH1KD tx inconclusive, ATXN2 expr inh inconclusive, KB-V1 MDR tox 10.3µM, KB-3-1 tox inconclusive
C[C@]12CCC3C(CC[C@@H]4CC(=O)CC[C@]34C)C1CC[C@@H]2O (stereo partly drawn)	KB-V1 MDR tox inconclusive
Cc1ccc(S(=O)(=O)N(C)C[C@H]2Oc3c(NC(=O)Nc4cccc5ccccc45)cccc3C(=O)N([C@@H](C)CO)C[C@@H]2C)cc1	S2 tox inconclusive, HT1080 IDH1KD tx inconclusive, ATXN2 expr inh inconclusive, KB-3-1 tox inconclusive
COc1ccc2c(c1)CCc1c(C(=O)Nc3c(C)nn(Cc4ccccc4C)c3C)noc1-2	S2 tox inconclusive (no result: HT1080NT lethal, HT1080 IDH1KD tx)
COc1ccc(OC)c(C[C@H](C)N)c1	none (no result: HT1080NT lethal, HT1080 IDH1KD tx, ATXN2 expr inh, KB-V1 MDR tox, KB-3-1 tox)
Cc1ccc2c(c1)C(Cc1nc3ccccc3c(=O)n1-c1ccc(Br)cc1)C(=O)N2 (stereo not drawn)	S2 tox 25.1µM (no result: HT1080NT lethal, HT1080 IDH1KD tx)
Cc1cnc(SCc2ccccn2)nc1C1CCCN(C(=O)c2ccc(-c3ccccc3F)cc2)C1 (stereo not drawn)	none (no result: HT1080NT lethal, HT1080 IDH1KD tx, ATXN2 expr inh, KB-V1 MDR tox, KB-3-1 tox)
O=C(/C=C/c1ccccc1)c1c(O)n(CCc2ccccc2)c(=O)[nH]c1=O	S2 tox inconclusive, KB-V1 MDR tox 6.51µM, KB-3-1 tox 14.6µM
